What was measured:
Assay in all cases: cross-link between two proteins; cross-linking mass spectrometry
[1] = biological target: Heterogeneous nuclear ribonucleoproteins C1/C2 (UniProt P07910)
[2] = biological target: NHP2-like protein 1 (UniProt P55769)
[3] = biological target: Ubiquitin carboxyl-terminal hydrolase 39 (UniProt Q53GS9)
[4] = biological target: Serine/arginine-rich splicing factor 1 (UniProt Q07955)
Serine/arginine-rich splicing factor 1, sequence (Q07955 whole entry): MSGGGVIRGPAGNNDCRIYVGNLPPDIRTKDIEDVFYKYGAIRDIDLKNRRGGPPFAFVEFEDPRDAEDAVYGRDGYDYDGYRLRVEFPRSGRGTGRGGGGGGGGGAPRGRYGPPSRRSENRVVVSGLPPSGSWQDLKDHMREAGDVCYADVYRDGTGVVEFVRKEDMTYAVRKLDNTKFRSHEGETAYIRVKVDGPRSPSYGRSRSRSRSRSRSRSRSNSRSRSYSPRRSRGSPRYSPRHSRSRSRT

Ubiquitin carboxyl-terminal hydrolase 39, sequence (Q53GS9 whole entry): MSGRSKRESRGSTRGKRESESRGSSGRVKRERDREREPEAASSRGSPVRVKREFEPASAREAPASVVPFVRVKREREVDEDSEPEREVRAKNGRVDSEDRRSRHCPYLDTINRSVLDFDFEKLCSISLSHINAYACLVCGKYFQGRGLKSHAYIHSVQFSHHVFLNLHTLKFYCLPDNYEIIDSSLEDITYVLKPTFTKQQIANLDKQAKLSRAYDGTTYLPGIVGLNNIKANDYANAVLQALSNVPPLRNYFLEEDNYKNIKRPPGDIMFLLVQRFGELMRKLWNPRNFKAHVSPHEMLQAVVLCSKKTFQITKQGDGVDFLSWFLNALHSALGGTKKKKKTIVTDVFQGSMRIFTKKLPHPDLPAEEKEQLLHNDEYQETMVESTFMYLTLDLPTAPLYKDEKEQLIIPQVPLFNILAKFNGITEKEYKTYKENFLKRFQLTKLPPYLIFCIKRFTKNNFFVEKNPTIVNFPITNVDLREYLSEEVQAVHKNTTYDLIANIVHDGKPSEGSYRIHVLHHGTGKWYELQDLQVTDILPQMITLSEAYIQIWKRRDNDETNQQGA
Heterogeneous nuclear ribonucleoproteins C1/C2, sequence (P07910 whole entry): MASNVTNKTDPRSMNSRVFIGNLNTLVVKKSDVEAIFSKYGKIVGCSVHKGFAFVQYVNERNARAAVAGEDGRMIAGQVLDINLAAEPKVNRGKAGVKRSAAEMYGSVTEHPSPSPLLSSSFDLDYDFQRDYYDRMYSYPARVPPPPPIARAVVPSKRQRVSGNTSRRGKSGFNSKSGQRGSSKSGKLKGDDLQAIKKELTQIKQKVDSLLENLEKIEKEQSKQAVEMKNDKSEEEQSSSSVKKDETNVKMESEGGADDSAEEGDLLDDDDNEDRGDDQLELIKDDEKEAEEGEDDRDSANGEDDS
NHP2-like protein 1, sequence (P55769 whole entry): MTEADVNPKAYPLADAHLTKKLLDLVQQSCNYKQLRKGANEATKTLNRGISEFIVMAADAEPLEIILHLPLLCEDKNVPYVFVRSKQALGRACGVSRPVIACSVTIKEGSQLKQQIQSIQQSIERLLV

## Survival of motor neuron-related-splicing factor 30, O75940
[1]
  listed as a hit: yes

## Pre-mRNA-processing factor 6, O94906
[2]
  listed as a hit: yes
[3]
  listed as a hit: yes

## Probable ATP-dependent RNA helicase DDX5, P17844
[4]
  listed as a hit: yes

— PMC11208138
